The list is not random: actives were taken first. Their share in the collection is about 9.4%.
SMN2 splice up: SMN2 splice variant enhancement | HEK293 SMN2-luciferase splicing reporter, luminescence, 30-36 h | 210,000 tested, 2.8% active | Potency, µM (top dose mostly 46.1 µM), most hits filed as activators; note: nearly all actives have a fitted effect of over 55% in size
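HEK293 cells carry an SMN2 […]–luciferase reporter in which exon 7 inclusion puts luciferase in frame. Cells were plated 10-12 h before compound addition, then incubated 30-36 h at 37C. ONE-Glo luminescence was read; sodium butyrate at 4.5 mM final served as control.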
Rab9 prom act: Rab9 promoter activation. 320,000 tested, 2.8% active. Potency, µM (titrated, usually from 9.22 µM), usual class: activators. Huh7 Rab9 promoter-luciferase reporter, luminescence, 24 h; note: nearly all actives have a fitted effect of over 60% in size
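Huh7 cells stably carrying a Rab9 promoter-luciferase reporter, 1500 cells per well in OP-MEM I with 10% FBS, treated with compound 24 hours at 37C. Luciferase activity read by luminescence after 10 minutes with Amplite reagent.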
ELG1 DNA repair: inhibitors of ELG1-dependent DNA repair in HEK293T cells; Potency, µM (highest dose often 46.1 µM), actives largely listed as inhibitors; 330,000 tested, 2.3% active; AID 504467; HEK293T ELG1-luciferase reporter, luminescence, 16 h; DNA damage induced by 5-fluorouridine; note: nearly all actives have a fitted effect of over 55% in size
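Quantitative HTS, concentration-response format. 2,000 cells/well co-treated with 5-fluorouridine and compound, 16 hr in 5% CO2 at 37 °C; ONE-Glo luminescence read after 30 min.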
NPC1 prom act: activators of NPC1 promoter; Huh7 NPC1 promoter luciferase reporter, 24 h; Potency, µM (doses to about 9.22 µM), usual class: activators; 320,000 tested, 2.4% active; AID 485313; note: nearly all actives have a fitted effect of over 60% in size
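Huh7 reporter cells (NPC1 promoter driving luciferase) are dosed with compound for 24 h at 37 °C, 5% CO2; luciferase detection reagent is then added and luminescence measured after 10 min at ambient temperature.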
ELG1 genotox: genotoxicity induction in ELG1-luciferase HEK293T cells; HEK293T ELG1-luciferase reporter, luminescence, 16 h; Potency, µM (top dose mostly 46 µM), usual class: activators; 330,000 tested, 1.3% active; AID 504466; note: nearly all actives have a fitted effect of over 60% in size
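Luminescence read-out: rising ELG1-luciferase signal, reflecting elevated ELG1 protein under genetic stress, flags genotoxic compounds. Cells were treated for 16 hr at 37 °C before ONE-Glo detection.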
FLuc modulator: firefly luciferase modulation, counter-screen for miR-21 project; P08659; purified FLuc, Km substrates, luminescence inhibition; Potency, µM (series often up to 57.5 µM), most hits filed as inhibitors; 360,000 tested, 6.9% active; AID 588342; note: nearly all actives have a fitted effect of over 55% in size
Target sequence (P08659 whole entry, looked up): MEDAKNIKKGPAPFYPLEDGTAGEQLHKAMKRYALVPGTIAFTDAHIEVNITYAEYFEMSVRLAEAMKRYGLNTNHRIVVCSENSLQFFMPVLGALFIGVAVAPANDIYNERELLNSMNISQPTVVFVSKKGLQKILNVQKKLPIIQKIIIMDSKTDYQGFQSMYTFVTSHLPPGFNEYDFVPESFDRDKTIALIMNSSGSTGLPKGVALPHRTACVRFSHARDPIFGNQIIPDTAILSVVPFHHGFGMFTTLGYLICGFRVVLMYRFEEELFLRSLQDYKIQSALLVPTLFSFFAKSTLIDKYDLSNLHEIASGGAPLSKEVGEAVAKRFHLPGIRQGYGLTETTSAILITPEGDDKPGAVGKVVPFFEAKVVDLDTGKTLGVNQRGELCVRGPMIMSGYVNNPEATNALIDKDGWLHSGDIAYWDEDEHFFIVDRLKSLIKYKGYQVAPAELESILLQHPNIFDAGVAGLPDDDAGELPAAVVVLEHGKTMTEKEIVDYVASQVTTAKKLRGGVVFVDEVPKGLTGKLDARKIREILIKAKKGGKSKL
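Biochemical qHTS of compounds, final roughly 60 µM downward over six points, against 10 nM purified firefly luciferase using Km concentrations of substrates (10 uM D-luciferin, 10 uM ATP) in Tris acetate pH 7.5 buffer; luminescence output.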
ELG1 FLuc counter: luciferase inhibition in cell-free luciferin readout for ELG1 hits; 350 tested, 3% active; shares compounds with ELG1 DNA repair; Potency, µM (titrated, usually from 46.1 µM), most hits filed as inhibitors; cell-free firefly luciferase luminescence counter-screen, ViewLux; AID 624247
ELG1 Luc conf: confirmation of human ELG1-dependent DNA repair inhibitors | shares compounds with ELG1 DNA repair | Potency, µM (series often up to 46.1 µM), most hits filed as inhibitors | AID 624248 | 670 tested, 68% active | HEK293T ELG1-luciferase levels, luminescence; cells co-treated with 5-fluorouridine; note: nearly all actives have a fitted effect of over 55% in size
ELG1-Luc MMS: inhibits ELG1-dependent repair under MMS stimulation in HEK293T cells; shares compounds with ELG1 DNA repair; HEK293T luciferase-tagged ELG1 level, MMS stimulated; Potency, µM (highest dose often 46.1 µM), actives largely listed as inhibitors; 670 tested, 53% active; note: nearly all actives have a fitted effect of over 60% in size
ELG1 5FU viab: confirmation of ELG1 repair inhibitors: viability with 5FU; cell viability with 5-FU, ELG1-dependent repair; Potency, µM (titrated, usually from 46.1 µM), most hits filed as cytotoxic; 670 tested, under 10 active; shares compounds with ELG1 DNA repair; AID 624250;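 note: ELG1-luc HEK293T cells cotreated with 5-fluorouridine at 10 µM final; viability measured 16 h after compound addition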
ELG1 MMS cell: confirmation of ELG1 repair inhibitors: viability with MMS. shares compounds with ELG1 DNA repair. Cell viability with MMS, ELG1-dependent DNA repair. Potency, µM (top dose mostly 46.1 µM), usual class: cytotoxic. 670 tested, 33% active. AID 624251;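 note: ELG1-luc HEK293T cells co-treated with 10 µM MMS; viability read 16 h after compound addition; nearly all actives have a fitted effect of over 60% in size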
Cell viab unstim: counter-screen for ELG1 repair inhibitors: unstimulated cell viability | shares compounds with ELG1 DNA repair | cell viability counter-screen, unstimulated, luminescence | Potency, µM (series often up to 45.9 µM), hits mostly cytotoxic | 900 tested, 8% active;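 note: compound exposure lasted 16 hours before reading; nearly all actives have a fitted effect of over 55% in size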
FLuc biochem: inhibits purified firefly luciferase, counter-screen for ELG1 hits. shares compounds with ELG1 DNA repair. 350 tested, 10% active. AID 624253. Potency, µM (series often up to 57.5 µM), most hits filed as inhibitors. purified firefly luciferase, luminescence counter-screen
Each line names hits and unclear results; the compound was inactive in the other large screens (follow-up assays come after a bar, where shown). Calls come from the whole dose curve; as a rule, active = well fitted curve in the direction sought with a large enough effect; inconclusive = small, poorly fitted or top-dose-only effect, or another doubt; inactive = no such curve, though single readings can be large; an effect the other way counts as inactive or inconclusive.

Cc1c(Cc2ccccc2)c(=O)oc2cc(OCC(=O)N3CCC(C(N)=O)CC3)ccc12	ELG1 DNA repair 0.82µM (no result: SMN2 splice up) | ELG1 FLuc counter inactive | ELG1 Luc conf inconclusive | ELG1-Luc MMS 28µM | ELG1 5FU viab inconclusive | ELG1 MMS cell 25µM | Cell viab unstim inactive | FLuc biochem inconclusive
CC1CCc2nc(-c3cc4ccc(O)cc4oc3=O)sc2C1 (centres undefined)	none (no result: SMN2 splice up, Rab9 prom act, ELG1 DNA repair, NPC1 prom act, ELG1 genotox, FLuc modulator) | ELG1 FLuc counter inactive | Cell viab unstim inactive | FLuc biochem 0.18µM
COc1ccccc1/C=C/c1nc2ccccc2s1	none (no result: SMN2 splice up, Rab9 prom act, ELG1 DNA repair, NPC1 prom act, ELG1 genotox, FLuc modulator) | Cell viab unstim inactive
O=C(Nc1ccccc1-c1nc2ccccc2[nH]1)c1ccc(N2C(=O)CCC2=O)cc1	ELG1 DNA repair 1.8µM | ELG1 Luc conf 0.71µM | ELG1-Luc MMS inconclusive | ELG1 5FU viab inconclusive | ELG1 MMS cell inactive | Cell viab unstim inactive
Cc1ccc2[nH]c3c(NCCN4CCOCC4)ncnc3c2c1	ELG1 DNA repair inconclusive, FLuc modulator inconclusive
O=C(CSC1=Nc2ccccc2N=C(c2ccc(F)cc2)C1)Nc1cccc(C(F)(F)F)c1	none (no result: SMN2 splice up, Rab9 prom act, ELG1 DNA repair, NPC1 prom act, ELG1 genotox)
CC(Sc1nc(N2CCOCC2)c2c(c1C#N)CC(C)(C)OC2)C(=O)Nc1ccccc1 (centres undefined)	ELG1 DNA repair 2.9µM | ELG1 FLuc counter inactive | ELG1 Luc conf 1.8µM | ELG1-Luc MMS inactive | ELG1 5FU viab inconclusive | ELG1 MMS cell inconclusive | Cell viab unstim inactive | FLuc biochem inactive
CCOC(=O)CCSc1nc(N2CCOCC2)c2c(c1C#N)CC(C)(C)OC2	ELG1 DNA repair 1µM (no result: SMN2 splice up) | ELG1 FLuc counter inactive | ELG1 Luc conf 4.5µM | ELG1-Luc MMS inactive | ELG1 5FU viab inconclusive | ELG1 MMS cell inactive | Cell viab unstim inactive | FLuc biochem inactive
O=C(N/N=C/c1ccc(OCC(=O)N2CCCC2)cc1)C(=O)NC1CC1	ELG1 DNA repair inconclusive (no result: SMN2 splice up)
CCCc1cc(=O)oc2cc(OCC(=O)N3CCN(C(=O)C4COc5ccccc5O4)CC3)ccc12 (centres undefined)	ELG1 DNA repair 3.7µM (no result: SMN2 splice up) | ELG1 Luc conf 3.1µM | ELG1-Luc MMS inconclusive | ELG1 5FU viab inconclusive | ELG1 MMS cell inactive | Cell viab unstim inconclusive
CCCCN(c1ccccc1)S(=O)(=O)c1cc2c3c(c1)C(C)C(=O)N3CCC2 (centres undefined)	none (no result: SMN2 splice up, Rab9 prom act, ELG1 DNA repair, NPC1 prom act, ELG1 genotox)
CCOc1ccc(/C=C/c2nc(C#N)c(N3CCN(CC)CC3)o2)cc1	none (no result: Rab9 prom act, ELG1 DNA repair, NPC1 prom act, ELG1 genotox)
COc1ccc(CCN(C)Cc2ccc(OC)c(OCc3ccccc3)c2)cc1OC	none

Screening data as filed in PubChem BioAssay.
